# Screens as filed in PubChem.
# Only some compounds are listed: those with a hit (about 7.6% of all), similar ones and a draw of the others.
# Gal4-VP16 FLuc: counter-screen for ROR gamma inhibitors: Gal4-VP16 reporter; hit rate 3.5% among 310,000; Potency, µM (doses to about 53.6 µM), inactives show at the top dose activity, negative = inhibition, hits mostly inhibitors; Drosophila S2 Gal4-VP16 UAS-luciferase, luminescence, 20 h; AID 2546;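 note: Gal4-VP16 expression switched on by copper sulfate through the metallothionein promoter; potency is the fitted concentration of half-maximal effect; % is set by controls: 0 for no effect and ±100 for the full control effect; nearly all actives have a fitted effect of over 50% in size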
# BRCA1 expr act: BRCA1 expression activation; MCF7-BRCA1-FFLuc reporter, luminescence, 48 h; response scale: scaled: vehicle 0%, 10 µM genistein 100%; Potency, µM (titrated, usually from 46.1 µM), inactives show at the top dose activation, most hits filed as activators; hit rate 1.1% among 380,000; note: potency is the fitted concentration of half-maximal effect; nearly all actives have a fitted effect of over 80% in size
#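 First, MCF7-BRCA1-FFLuc cells (2000/well) attach for 2 h; next, compounds are pin-added and incubated 48 h at 37 °C; finally, luciferase reagent is added and luminescence read after 15 min.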
# p53 reactivator: re-activators of mutant p53; H1299 p53-A138V BP100-luciferase reporter, luminescence, 24 h; Potency, µM (top dose mostly 92.2 µM), without a hit: top-dose activity change, positive = activation, usual class: activators; hit rate 0.063% among 320,000; note: potency is the fitted concentration of half-maximal effect; % of control where 0% means no effect; nearly all actives have a fitted effect of over 45% in size
#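 p53-null H1299 cells stably carrying temperature-sensitive p53-A138V and a BP100-luciferase reporter were pinned with compounds (4-point, 1:5 series) and held 24 hrs at 37 deg C. Luminescence was read 10 min after detection reagent.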
# Giardia kill: kills Giardia lamblia; AID 540267; activity change, % at 7.66 µM, hits read low; hit rate 0.15% among 340,000; Giardia lamblia trophozoite viability; in the data active = activity change below about -80%; inconclusive = between about -30% and that limit;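 note: parasites exposed to compound for two days anaerobically before the ATP read; % is set by controls: 0 for no effect and ±100 for the full control effect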
#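 ATP-content bioluminescence gauges trophozoite survival. Cells (100/well) receive compound and incubate anaerobically for 48 hrs at 37 deg C; detection reagent follows for 15-30 min at room temperature.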
# RORg inh: ROR gamma (mouse) transcription inhibition; P51450; Drosophila S2 Gal4-RORgamma UAS-luciferase reporter, 20 h; Potency, µM (titrated, usually from 53.6 µM), without a hit: top-dose activity change, negative = inhibition, hits mostly inhibitors; hit rate 5.4% among 310,000; AID 2551; note: potency is the fitted concentration of half-maximal effect; % is set by controls: 0 for no effect and ±100 for the full control effect; nearly all actives have a fitted effect of over 60% in size
# Target sequence (P51450 whole entry, looked up, the tested form may be a part): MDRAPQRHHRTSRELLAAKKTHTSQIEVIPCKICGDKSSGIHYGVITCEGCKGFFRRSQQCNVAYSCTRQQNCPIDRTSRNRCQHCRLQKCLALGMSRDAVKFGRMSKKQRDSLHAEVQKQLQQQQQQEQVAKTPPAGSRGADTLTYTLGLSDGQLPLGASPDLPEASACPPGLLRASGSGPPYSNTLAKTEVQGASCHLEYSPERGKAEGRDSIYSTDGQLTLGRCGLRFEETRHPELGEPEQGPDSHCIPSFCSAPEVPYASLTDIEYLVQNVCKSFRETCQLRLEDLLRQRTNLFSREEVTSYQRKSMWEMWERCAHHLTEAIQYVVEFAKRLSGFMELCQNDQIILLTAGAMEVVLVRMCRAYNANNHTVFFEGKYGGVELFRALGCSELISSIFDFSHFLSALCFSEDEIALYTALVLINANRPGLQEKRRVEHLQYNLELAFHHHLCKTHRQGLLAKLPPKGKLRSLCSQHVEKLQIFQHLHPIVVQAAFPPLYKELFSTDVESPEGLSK
#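 Drosophila Schneider cells stably carrying a metallothionein-driven Gal4 DBD–ROR gamma fusion and a UAS-Photinus luciferase reporter were exposed to compound for 1 hr, then induced with copper sulfate (700 uM final) for 20 hr at ambient temperature before luminescence reading.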
# ELG1 repair inh: inhibitors of ELG1-dependent DNA repair in HEK293T cells; hit rate 2.3% among 330,000; HEK293T ELG1-luciferase reporter, luminescence, 16 h; DNA damage induced by 5-fluorouridine; Potency, µM (top dose mostly 46.1 µM), inactives show at the highest dose activity change, negative = inhibition, most hits filed as inhibitors; note: potency is the fitted concentration of half-maximal effect; % is set by controls: 0 for no effect and ±100 for the full control effect; nearly all actives have a fitted effect of over 55% in size
#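 Cells (2,000 per well) received 5-fluorouridine plus test compound or DMSO and were incubated 16 hr at 37 °C, 5% CO2. Luciferase activity was read by luminescence 30 min after ONE-Glo addition; signal suppression marked inhibition of damage-induced ELG1 function.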
# * hit, by the source's call; ? = inconclusive; . = no result shown; ! = a repeat was not active; [ ] = another dose, or the depositor's remark. Unless noted, calls come from the whole dose curve; as a rule, active = well fitted curve in the direction sought with a large enough effect; inconclusive = small, poorly fitted or top-dose-only effect, or another doubt; inactive = no such curve, though single readings can be large; an effect the other way counts as inactive or inconclusive.
SMILES,Gal4-VP16 FLuc,BRCA1 expr act,p53 reactivator,Giardia kill,RORg inh,ELG1 repair inh
CCN(CC(=O)Nc1cc(Cl)ccc1C)C(=O)Cc1ccsc1,.,-14%,-4%,-1,.,15%
Cc1cc(C)cc(OCC(=O)OC/C(O)=C(\C#N)c2nc3ccccc3[nH]2)c1,16µM*,3%,5%,15,13µM*,?
Oc1c(I)cc(Cl)c2cccnc12,1µM*!,-64%,16%,1,0.4µM*,13%
CN(/N=C/c1ccc(O)cc1O)c1ncc(C(F)(F)F)cc1Cl,-11%,-13%,7%,36,7.9µM*,-1%
O=C(NCC1CCOCC1)c1ccc2nc(Cc3cccc(Cl)c3)oc2c1,15%,10µM*,0%,1,11%,1%
CCC(C)NC(=O)CCn1c(-c2ccccc2)cc(C(C)=O)c1C (stereo not given),-6%,-23%,-9%,3,-5%,11%
O=c1[nH]c(=O)n(Cc2ccccc2)c2nc(-c3ccc(Oc4ccc(F)cc4)c([N+](=O)[O-])c3)n(CCO)c12,-18%,-90%,-18%,-5,?,?
O=C(O)c1ccccc1NS(=O)(=O)c1ccc2ccccc2c1,-7%,13µM*,?,-17,-21%,?
Cc1cc(NC(=O)c2ccc(NC(=O)C3CCCO3)cc2)ccc1Br (stereo not given),-9%,1.1µM*,?,0,-17%,20%
O=C(CSc1nnc2scc(-c3ccccc3)n12)N1CCN(Cc2ccccc2)CC1,-8%,-8%,-18%,18,8.9µM*,-10%
Cc1ccc(CN(Cc2ccccc2)C(=S)Nc2ccccc2C)o1,?,-22%,-3%,-13,7.1µM*,9%
CC(=O)NC(=S)Nc1ccccc1N1CCN(C(=O)c2ccccc2)CC1,5µM*,-25%,9%,-22,6.3µM*,?
Cc1nc(Nc2ccc(S(N)(=O)=O)cc2)sc1C(=O)Nc1ccccc1,1%,-27%,2%,4,?,7%
Oc1ccc(Br)cc1-c1cc(-c2ccc(Cl)cc2)n[nH]1,?,-86%,16%,0,?,?
O=c1[nH]c2cc3c(cc2cc1CN(Cc1nnnn1C1CCCC1)C1CCCC1)OCCO3,18%,1%,2%,7,41%,13µM*
Cc1cccc(N(Cc2nnc3n2CCCCC3)C(=O)Nc2ccccc2)c1,-4%,2%,-3%,13,7%,-2%
CCCNC(=O)c1cc2c3ccccc3n(C)c2s1,7%,-49%,2%,-15,-6%,?
COc1cc(/C=C(\C#N)c2nc3ccc(C)cc3[nH]2)cc([N+](=O)[O-])c1O,-14%,7.1µM*,7%,6,41%,?
O=C(Nc1nc(-c2ccccn2)cs1)c1ccc(-c2ccccc2F)o1,.,-9%,14%,0,.,-54%
O=C(Cc1ccc(Cl)cc1Cl)Nc1ccncc1,5.6µM*,0%,-6%,-6,?,-2%
O=C(/C=C/NNC(=O)c1ccccc1)c1ccccc1,?,-1%,13%,4,7.9µM*,?
COc1ccc(OC)c(/C=C(\NC(=O)c2ccccc2)C(=O)N/N=C/c2ccc(C)s2)c1,?,-49%,-9%,-18,?,-12%
COc1ccc(-c2c[n+]3c(n2-c2ccc(C)cc2)CCCCC3)cc1,11µM*,-34%,-4%,5,-61%,0.92µM*
Cc1ccc(-c2[nH]c3ccccc3c2C(C[N+](=O)[O-])c2ccco2)cc1 (stereo not given),22µM*,-77%,-15%,5,3%,?
Cc1ccc2nc(-c3ccc(NC(=O)CCS(=O)(=O)c4ccccc4)cc3)sc2c1,7.9µM*,-30%,?,-27,1.1µM*,?
SMILES,Gal4-VP16 FLuc,BRCA1 expr act,p53 reactivator,Giardia kill,RORg inh,ELG1 repair inh
COc1ccc(C(=O)Nc2cccc(/C(C)=N\NC(=O)c3ccoc3C)c2)cc1OC,.,31%,.,-9,.,?
Cc1cc(NC(=O)/C=C/c2ccccc2Cl)n(-c2nc3ccccc3[nH]2)n1,1.3µM*,17%,?,-21,1.8µM*,?
Cc1cc(NC(=O)c2ccccc2F)n(C(C)(C)C)n1,1%,-5%,-2%,-21,4%,5%
CCn1c(NC(=O)C(C)C)c(-c2cccs2)c(=O)c2ccccc21,-6%,-2%,-1%,-5,2%,10%
CC(C)Sc1nc(N)nc(-c2cccs2)c1C#N,16%,4µM*,19%,-6,?,?
CCN(CC)C(=O)CSc1nc2c(sc(=S)n2-c2ccccc2)c(=O)n1Cc1ccco1,-1%,-22%,-3%,9,?,23µM*
O=C(Nc1ccc(S(=O)(=O)N2CCOCC2)cc1)c1ccc(CN2CCc3ccccc3C2)cc1,2.2µM*,-58%,-6%,31,8.9µM*,-28%
CN(CCc1ccccc1)C1CCCN(S(=O)(=O)CC(F)(F)F)C1 (stereo not given),-3%,-20%,.,3,8%,0%
CCc1ccc(Nc2nc(N)nc(CSc3nc4ccccc4s3)n2)cc1,?,4%,?,-1,13µM*,?
CCOC(=O)N1CCN(C(=O)C2CC(=O)N(c3ccc(C)cc3)C2)CC1 (stereo not given),.,-33%,1%,24,.,8%
COc1cc(COC(=O)c2cnc(C)cn2)c(OC)cc1Br,4%,-19%,-1%,-6,-2%,?
Cc1c(C(=O)N2CCc3ccccc32)oc2c1C(=O)CC(C)(C)C2,11%,13µM*,?,0,?,?
COc1cc(OC)cc(-c2n[nH]c(=S)n2-c2cc(OC)ccc2OC)c1,-12%,3%,-1%,-9,?,3%
Cc1ccc(C(=O)OC(C)C(=O)NCc2ccc3c(c2)OCO3)cc1S(=O)(=O)N1CCOCC1 (stereo not given),-16%,4%,-4%,5,23%,?
C[C@@H]1CN([C@H](C)CO)C(=O)CCCn2cc(nn2)CO[C@H]1CN(C)C(=O)OCc1ccccc1,.,0%,.,.,.,.
CC1C(=O)C(C)C(c2cccs2)NC1c1cccs1 (stereo not given),-22%,-1%,10%,-5,-3%,23%
O=C(N/N=C/c1cn(CCOc2ccccc2)c2ccccc12)c1ccncc1,10µM*,-30%,?,12,6.3µM*,-12%
COC(=O)c1sccc1NC(=O)c1ccc(C#N)cc1,-9%,-55%,-3%,-22,18%,4%
COc1ccccc1C(=O)NC(=S)Nc1ccc(N2CCN(C(=O)c3ccco3)CC2)cc1,10µM*,-2%,-5%,-3,-13%,13µM*
O=C(C1CC1)N1N=C(c2ccccc2)CC1(O)C(F)(F)F (stereo not given),-17%,8%,2%,7,-13%,?
COc1ccc(C(=O)NC(=S)Nc2cccc(Cl)c2N2CCOCC2)cc1[N+](=O)[O-],5µM*,-84%,-1%,5,1.8µM*,?
